# Screening data (PubChem BioAssay)
# TrxR1 inh: rat TrxR1 inhibition; 390,000 compounds, 1% hits; AID 588453; Potency, µM (titrated, usually from 114 µM), without a hit: top-dose activity change, negative = inhibition, actives largely listed as inhibitors; recombinant rTrxR1, NADPH fluorescence consumption, selenite substrate; note: potency is the fitted concentration of half-maximal effect; % is set by controls: 0 for no effect and ±100 for the full control effect; nearly all actives have a fitted effect of over 65% in size
#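 Rat TrxR1 (90 nM in the dispensed reagent) was pre-reduced with 400 uM NADPH for 5 min at room temperature, then incubated with compound for 15 min. After 400 uM selenite was added, NADPH fluorescence (Ex 340/Em 450 nm) was followed for 8 min.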
# Giardia kill: kills Giardia lamblia | Giardia lamblia trophozoite viability | activity change, % at 7.66 µM, hits read low | 340,000 compounds, 0.15% hits; in the data active = activity change below about -80%; inconclusive = between about -30% and that limit;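 note: parasites exposed to compound for two days anaerobically before the ATP read; % is set by controls: 0 for no effect and ±100 for the full control effect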
#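 ATP-content bioluminescence gauges trophozoite survival. Cells (100/well) receive compound and incubate anaerobically for 48 hrs at 37 deg C; detection reagent follows for 15-30 min at room temperature.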
# IL2 activator: activators of IL-2. 360,000 compounds, 0.065% hits. activation, % (series mostly up to about 46 µM). AID 652025. IL-2 activation reporter assay, cell-based qHTS; stimulated with anti-CD3/CD4/CD28 beads; in transgenic mouse T cells; in the data active = activation above about 50%; inconclusive = mostly about 30% to 49%; note: 0% is about no effect
#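 Unstimulated transgenic mouse T cells preincubated 60 min with compound, then stimulated with anti-CD3/anti-CD4-coated beads plus anti-CD28 for 18 h at 37 degrees C. IL-2 response read as EGFP and DsRed fluorescence by plate cytometry.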
# TrxR1 substrate: is turned over as a substrate by rat TrxR1; 390,000 compounds, 0.01% hits; purified TrxR1 substrate turnover, NADPH consumption readout; Potency, µM (doses to about 114 µM), inactives show at the top dose activity change, negative = substrate turnover; note: potency is the fitted concentration of half-maximal effect; % is set by controls: 0 for no effect and ±100 for the full control effect; nearly all actives have a fitted effect of over 50% in size
#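 Rat TrxR1, dispensed at 90 nM, was prereduced with 400 uM NADPH (final) for 5 min at ~22 deg C, then incubated with compound 15 min before 400 uM selenite. A first-read NADPH fluorescence drop versus no-compound background flagged substrates.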
# IDH1 R132H inh: inhibitors of human mutant IDH1 R132H. O75874. IDH1-R132H enzyme, NADPH consumption, diaphorase/resazurin fluorescence. Potency, µM (series often up to 76.6 µM), for the others: at the top dose activity change, negative = inhibition, hits mostly inhibitors. 390,000 compounds, 0.093% hits; note: potency is the fitted concentration of half-maximal effect; % is set by controls: 0 for no effect and ±100 for the full control effect; nearly all actives have a fitted effect of over 65% in size
# Target sequence (O75874 whole entry R132H, stated change not applied): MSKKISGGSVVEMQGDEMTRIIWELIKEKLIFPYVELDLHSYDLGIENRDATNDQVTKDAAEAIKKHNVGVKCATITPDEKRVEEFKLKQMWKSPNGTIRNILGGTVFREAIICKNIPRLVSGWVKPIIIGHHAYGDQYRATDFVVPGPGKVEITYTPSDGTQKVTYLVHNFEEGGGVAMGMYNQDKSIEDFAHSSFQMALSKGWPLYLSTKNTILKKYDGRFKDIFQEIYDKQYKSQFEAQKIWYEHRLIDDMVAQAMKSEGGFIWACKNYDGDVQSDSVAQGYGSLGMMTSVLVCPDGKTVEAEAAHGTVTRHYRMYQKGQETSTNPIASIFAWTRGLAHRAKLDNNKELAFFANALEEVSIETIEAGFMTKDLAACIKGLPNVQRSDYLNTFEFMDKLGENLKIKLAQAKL
#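 IDH1-R132H (0.5 ug/mL) preincubated 30 min with compound, then NADPH (0.016 mM) and alpha-KG (2 mM) added; 80 min at RT, pH 7.5. Remaining NADPH coupled via diaphorase/resazurin to fluorescence (540/590 nm); concentration-response curves normalized to no-enzyme control.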
# BRCA1 expr up: activators of BRCA1 expression. 380,000 compounds, 1.1% hits. Potency, µM (doses to about 46.1 µM), for inactives: top-dose activation, usual class: activators. MCF7-BRCA1-FFLuc reporter, luminescence, 48 h; response scale: scaled: vehicle 0%, 10 µM genistein 100%; note: potency is the fitted concentration of half-maximal effect; nearly all actives have a fitted effect of over 80% in size
#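 Cells: MCF7-BRCA1-FFLuc, 2000/well. Exposure: 48 h, 37 °C, 5% CO2. Read: luminescence, 15 min post-substrate. Controls: genistein 10 microM (maximal activation), DMSO (neutral).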
# Active calls of the source: *; u = inconclusive; x = no result given; [ ] = remark or other dose. An excerpt weighted towards active compounds, which were near 2.2% of everything screened. Unless noted, calls come from the whole dose curve; as a rule, active = well fitted curve in the direction sought with a large enough effect; inconclusive = small, poorly fitted or top-dose-only effect, or another doubt; inactive = no such curve, though single readings can be large; an effect the other way counts as inactive or inconclusive.
SMILES,TrxR1 inh,Giardia kill,IL2 activator,TrxR1 substrate,IDH1 R132H inh,BRCA1 expr up
O=C(C1CCC1)N1CCc2cc(S(=O)(=O)N3CCN(c4ccccc4)CC3)ccc21,15%,x,x,4%,9%,-3%
O=C(Nc1ccc(Cl)cc1Cl)c1cccc(N2C(=O)C=CC2=O)c1,2µM*,7,-5,5%,-17%,-27%
Cc1sc2nc(C3CCCCC3)nc(SCC(=O)N3CC(=O)Nc4ccccc43)c2c1C,4%,-6,1,3%,2%,2%
O=C(Nc1ccc2c(c1)CCC2)c1ccccc1Br,8%[57.1 µM],-3,1,4%[57.1 µM],6%,u
CC1=C(c2ccc(C)cc2)S(=O)(=O)N(Cc2ccc(C(=O)NCc3cccc(C)c3)cc2)C1=O,28%[57.1 µM],x,x,6%[57.1 µM],11%,x
NC(=O)c1ccc(NC(=O)C2CCCO2)cc1 (stereo not given),4%,10,3,1%,2%,27%
Cc1cc(OCc2cc(C(=O)N(C)CCOc3ccccc3)no2)cc(C)c1Cl,25%,15,-3,3%,2%,-3%
CC(C)C1Cc2[nH]c(=O)c(C(=O)O)cc2CO1 (stereo not given),12%,-6,-1,13%,-2%,8.9µM*
CCn1c(SCC(=O)NCc2ccco2)nnc1-c1ccc(N(C)C)cc1,-9%,x,x,-2%,x,14%
O=C(/C=C/c1ccco1)NCC1COc2ccccc2O1 (stereo not given),16µM*,21,7,1%,7%,-4%
Cc1ccc(S(=O)(=O)/N=C2/NC(=O)/C(=C\c3cc(Br)cc(Br)c3O)S2)cc1,-24%,19,5,-12%,-9%,18%
CCOC(=O)/C(=C\c1ccc([N+](=O)[O-])o1)NC(=O)c1ccccc1,7.9µM*,u,4,-1%,2%,x
CC1CCCCN1C(=O)COC(=O)c1cc(Cl)c2c(c1)OCO2 (stereo not given),5%,3,-4,5%,4%,11µM*
O=C(Cc1ccccc1)n1nc(-c2ccco2)nc1SCc1ccccc1,-23%,3,-1,-3%,4%,11µM*
Cc1ccc(OCc2nc(-c3ccc(C(=O)NCc4ccc(OC(C)C)cc4)cc3)oc2C)cc1,8%,x,x,3%,-5%,x
COc1cccc2c1Oc1ncccc1N(c1ccc(C(=O)NCc3cccc(C)c3)s1)C2,48%[57.1 µM],x,x,36%[57.1 µM],-8%,x
O=C(Cc1ccccc1)Nc1cccc(N2C(=O)C=CC2=O)c1,3.5µM*,14,-1,0%,1%,u
COCCCNC(=S)NC(=O)c1ccc(C)cc1,-20%,9,1,-8%,3%,6.3µM*
O=C1c2ccccc2CN1c1ccccc1,19%,-5,-1,3%,10%,6.3µM*
CCc1ccc(-n2c(N3CCN(c4cccc(Cl)c4)CC3)nc3ccccc3c2=O)cc1,33%,x,x,21%,-14%,x
Cc1ccc(S(=O)(=O)N2CCN(c3nc(-c4cccs4)cc4ccccc34)CC2)cc1,5%,-18,x,7%,x,0%
CN(Cc1ccc(F)cc1)C(=O)CNC(=O)c1cccs1,8%,-3,0,3%,-6%,21%
Cc1oc(-c2ccc(Cl)cc2)nc1CN1CCCC(C(=O)NCCc2ccccc2)C1 (stereo not given),15%,x,x,15%,0%,x
O=C(O)/C=C/C(=O)c1ccc(O)cc1,18µM*,17,-4,-6%,-12%,0%
COc1ccc(C(C)=O)cc1COC(=O)Cc1cc(OC)c(OC)c(OC)c1,40µM*,-3,1,4%,-8%,0%
SMILES,TrxR1 inh,Giardia kill,IL2 activator,TrxR1 substrate,IDH1 R132H inh,BRCA1 expr up
Cc1nnc2c(N3CCN(c4ccc(F)cc4)CC3)nc3ccc(C(=O)c4ccccc4)cc3n12,27%,x,x,1%,16%,x
O=C(/C=C/c1ccccc1Cl)N1CCOCC1,15%,0,0,0%,-7%,32%
O=C(CSc1nc2c(oc3ccccc32)c(=O)n1-c1ccccc1)Nc1ccccc1F,18%,x,x,1%,-2%,-29%
O=C(Nc1ncccc1Cl)c1ccc2c(c1)OCCO2,5%[57.1 µM],-9,0,10%[57.1 µM],10%,8.9µM*
Fc1ccc(Nc2ncnc3onc(-c4cccc(Cl)c4)c23)c(F)c1,-24%,x,x,-4%,-12%,4%
Cc1cc(=O)oc2cc(OC(=O)CCN3C(=O)c4ccccc4C3=O)ccc12,40µM*,-5,6,263%,1%,-22%
Cc1cccc(C(=O)OCC(=O)NCc2cccs2)c1,5%[57.1 µM],-11,0,0%[57.1 µM],-10%,13%
CCC(=O)N1CCCc2cc(S(=O)(=O)Nc3ccc(C)c(C)c3)ccc21,-1%,x,x,-10%,-2%,0%
CCOc1ccc(C(=O)Nc2ccc(Cl)cn2)cc1Cl,18%,-1,0,7%,11%,6.3µM*
O=[N+]([O-])c1ccccc1S(=O)(=O)Oc1ccc(/C=N/n2cnnc2)cc1,u,-81*,-3,3%,7%,-22%
COc1ccc(C(=O)CSc2nnc(-c3ccco3)n2CC2CCCO2)cc1 (stereo not given),u,-17,-2,-6%,8%,-2%
O=C(CCn1nc(-c2ccc(Cl)cc2)ccc1=O)NCCc1ccccc1,15%[57.1 µM],x,x,2%[57.1 µM],2%,19%
COc1ccc(NC(=O)c2ccc([N+](=O)[O-])o2)cc1,u,-95*,-5,-1%,7%,-63%
CC1(C)CC(=O)/C(=N/Nc2ccc(Cl)cc2)CO1,7%,2,0,-2%,5%,3.5µM*
O=c1oc(CCCO)cc2ccc(Br)cc12,5%,4,2,6%,6%,12%
O=C(O)C1Nc2c(Cl)cc(Cl)cc2C2C=CCC12 (stereo not given),20µM*,13,0,4%,4%,-22%
O=C(/C=C/c1cccc([N+](=O)[O-])c1)N1CCOCC1,1%[57.1 µM],-2,-1,-6%,10%,17%
CCOc1ccc(C2/C(=C(/O)c3ccc4c(c3)CC(C)O4)C(=O)C(=O)N2CC2CCCO2)cc1 (stereo not given),2%,-17,0,-6%,-7%,-3%
C/C(=N/Nc1ccccc1C(=O)O)c1cccs1,-1%[57.1 µM],-8,0,0%[57.1 µM],7%,10µM*
O=C(C[N+]12CN3CN(CN(C3)C1)C2)c1ccc(O)c(O)c1,-31%,x,x,-5%,x,3%
O=C(c1cc(-c2ccco2)nc2ccccc12)N1CCN(Cc2ccccc2)CC1,40µM*,-23,0,109%,0%,54%
CC(C(=O)NCc1ccc(Cl)cc1)n1ccc2cc(S(=O)(=O)N3CCCCCC3)ccc21 (stereo not given),31%,x,x,5%,18%,x
